Laboratory results published in PubChem BioAssay (Tox21).
“And” between values parts separate entries of the source, which are not always exact repeats. Equal values may be shown once. Records with an inconclusive call do not appear. Entries that show only a call come without a potency. The source holds several records for some structures; these can differ, active in one and inactive in another. The source made the active and inactive calls. Unless noted, calls follow the shape of the dose curve; as a rule, active = well fitted curve in the direction sought with a large enough effect in the repeat runs; inconclusive = weak or mixed curves; inactive = no such curve, though single readings can be large; an effect the other way counts as inactive or inconclusive.

target: Androgen receptor (Homo sapiens) (UniProt P10275); assay: qHTS assay to identify small molecule antagonists of the androgen receptor (AR) signaling pathway using the MDA cell line in the presence of 0.5 nM R1881 (AID 1259243); conditions: MDA-kb2 MMTV-luciferase, R1881 0.5 nM, 16 h; series mostly up to 92.4 µM; also: nearly all actives have a fitted effect of over 50% in size; also: potency is read from the fitted curve at half-maximal effect
Procedure, shortened: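 Cells: MDA-kb2 (MMTV-luc). Stimulus: 0.5 nM R1881. Time: 16 hr, 37C, no CO2. Detection: ONE-Glo luminescence after 30 min at RT.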

Chain of Androgen receptor (Homo sapiens) (P10275 whole entry, looked up): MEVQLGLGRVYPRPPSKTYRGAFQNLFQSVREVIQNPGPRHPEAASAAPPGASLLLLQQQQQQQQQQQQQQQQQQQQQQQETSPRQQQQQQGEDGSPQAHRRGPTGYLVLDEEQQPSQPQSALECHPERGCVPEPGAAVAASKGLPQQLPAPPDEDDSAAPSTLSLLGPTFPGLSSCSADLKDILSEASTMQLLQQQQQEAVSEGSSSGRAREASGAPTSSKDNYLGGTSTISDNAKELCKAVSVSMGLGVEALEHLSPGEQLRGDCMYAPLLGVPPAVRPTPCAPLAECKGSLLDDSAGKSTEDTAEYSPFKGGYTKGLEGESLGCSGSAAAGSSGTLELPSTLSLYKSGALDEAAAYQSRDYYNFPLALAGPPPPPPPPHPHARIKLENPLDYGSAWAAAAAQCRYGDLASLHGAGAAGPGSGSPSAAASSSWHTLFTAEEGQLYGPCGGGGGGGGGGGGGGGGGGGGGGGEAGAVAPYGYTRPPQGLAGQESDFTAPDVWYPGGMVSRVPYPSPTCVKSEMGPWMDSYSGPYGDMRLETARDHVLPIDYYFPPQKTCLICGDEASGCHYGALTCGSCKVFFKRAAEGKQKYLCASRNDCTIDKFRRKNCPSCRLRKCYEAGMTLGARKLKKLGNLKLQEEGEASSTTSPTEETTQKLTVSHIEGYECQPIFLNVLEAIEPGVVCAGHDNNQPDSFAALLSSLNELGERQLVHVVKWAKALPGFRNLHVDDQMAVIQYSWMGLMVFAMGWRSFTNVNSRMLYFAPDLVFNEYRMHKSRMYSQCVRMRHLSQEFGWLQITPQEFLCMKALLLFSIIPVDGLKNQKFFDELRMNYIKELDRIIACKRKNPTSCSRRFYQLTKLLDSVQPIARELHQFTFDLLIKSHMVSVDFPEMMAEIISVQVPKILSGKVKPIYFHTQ

Compound | Potency
CC12CC1(C)C(=O)N(c1cc(Cl)cc(Cl)c1)C2=O (stereo not drawn) | 1.21 µM (active) and 1.37 µM (active)
CC(C)c1cccc(C(C)C)c1O | inactive
COC(C)(C)CCCC(C)C/C=C/C(C)=C/C(=O)OC(C)C (stereo not drawn) | inactive
c1ccc2c(c1)CCCC2 | inactive

target: Estrogen receptor (Homo sapiens) (UniProt P03372); assay: qHTS assay to identify small molecule antagonists of the estrogen receptor alpha (ER-alpha) signaling pathway using the BG1 cell line in the presence of 0.1 nM 17-beta-estradiol (AID 1259244); conditions: VM7Luc4E2 (BG1) ERE-luciferase, antagonist mode, 0.1 nM E2, 22 h; series mostly up to 92.4 µM; also: nearly all actives have a fitted effect of over 50% in size
Procedure, shortened: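 Seeding of stripped-serum-adapted VM7Luc4E2 cells, 24 h attachment, compound transfer, then 0.1 nM final 17beta-estradiol; after 22 h incubation, ONE-Glo reagent and luminescence reading.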

Chain of Estrogen receptor (Homo sapiens) (P03372 whole entry, looked up): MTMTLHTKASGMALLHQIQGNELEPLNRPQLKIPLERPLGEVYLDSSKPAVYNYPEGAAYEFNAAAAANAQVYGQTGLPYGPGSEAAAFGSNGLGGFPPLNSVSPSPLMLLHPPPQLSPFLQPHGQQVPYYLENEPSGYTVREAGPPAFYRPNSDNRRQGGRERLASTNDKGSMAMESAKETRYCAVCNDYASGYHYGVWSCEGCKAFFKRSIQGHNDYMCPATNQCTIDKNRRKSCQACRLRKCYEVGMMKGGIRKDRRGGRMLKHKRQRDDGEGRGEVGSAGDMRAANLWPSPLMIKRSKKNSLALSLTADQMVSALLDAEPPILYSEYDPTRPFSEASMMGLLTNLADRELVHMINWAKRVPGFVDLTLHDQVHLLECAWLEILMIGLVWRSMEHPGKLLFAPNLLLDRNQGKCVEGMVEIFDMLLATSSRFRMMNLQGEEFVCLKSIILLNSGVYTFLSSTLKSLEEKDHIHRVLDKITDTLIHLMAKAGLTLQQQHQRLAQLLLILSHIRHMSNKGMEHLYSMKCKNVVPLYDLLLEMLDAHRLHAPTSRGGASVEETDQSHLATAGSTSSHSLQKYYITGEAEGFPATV

Compound | Potency
CC(C)c1cccc(C(C)C)c1O | inactive
COP(=S)(OC)Oc1ccc(SC)c(C)c1 | inactive
O=C/C=C/c1ccccc1 | inactive
C[C@H]1C(=O)O[C@@H]2CCN3CC=C(COC(=O)[C@](C)(O)[C@]1(C)O)[C@H]23 | inactive
c1ccc2c(c1)CCCC2 | inactive
CNC(=O)Oc1cccc2ccccc12 | inactive
O=[N+]([O-])c1cc([As](=O)(O)O)ccc1O | inactive

test system: not listed separately; assay: qHTS assay to identify small molecule phospholipidosis (PLD) inducers (AID 1259344; active = well fitted curve in the direction sought with a large enough effect; an effect the other way counts as inactive or inconclusive); conditions: HepG2 phospholipidosis, LipidTOX Red imaging, 24 h; series mostly up to 38.3 µM
Procedure, shortened: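 Accumulated phospholipid, stained red by LipidTOX during 24 h compound treatment of HepG2 cells at 37 C, is quantified from images as pit number and intensity, normalised per cell using Hoechst-stained nuclei.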

Compound | Potency
Nc1ccc(N)cc1 | inactive
CC(C)c1cccc(C(C)C)c1O | inactive
COP(=S)(OC)Oc1ccc(SC)c(C)c1 | inactive
O=C(O)c1cc(Oc2ccc(C(F)(F)F)cc2Cl)ccc1[N+](=O)[O-] | inactive
O=C/C=C/c1ccccc1 | inactive
CN1C(=O)CCS(=O)(=O)C1c1ccc(Cl)cc1 (stereo not drawn) | inactive
C[C@H]1C(=O)O[C@@H]2CCN3CC=C(COC(=O)[C@](C)(O)[C@]1(C)O)[C@H]23 | inactive
[N-]=[N+]=CC(=O)OC[C@H](N)C(=O)O | inactive
COC(C)(C)CCCC(C)C/C=C/C(C)=C/C(=O)OC(C)C (stereo not drawn) | inactive
CNC(=O)Oc1cccc2ccccc12 | inactive
O=[N+]([O-])c1cc([As](=O)(O)O)ccc1O | inactive

test system: not listed separately; assay: qHTS assay to identify small molecule HDAC inhibitors (AID 1259364); conditions: HCT-116 HDAC-Glo I/II luminescence, 2 h; series mostly up to 92.4 µM; also: potency is read from the fitted curve at half-maximal effect;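 also: wild-type HCT-116 cells with endogenous class I/II HDAC activity; nearly all actives have a fitted effect of over 45% in size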
Procedure, shortened: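 After a 2 hr compound incubation (37C, 5% CO2), HCT-116 cells seeded at 1,500/well the day before received HDAC-Glo reagent; signal read as luminescence after 30 min at room temperature.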

Compound | Potency
ClCCOCCCl | inactive
CN(C)C(=O)Nc1cccc(C(F)(F)F)c1 | inactive
CN(C)C(=O)C(c1ccccc1)c1ccccc1 | inactive
Nc1ccc(N)cc1 | inactive
O=S(=O)(O)OOS(=O)(=O)O | inactive
CC12CC1(C)C(=O)N(c1cc(Cl)cc(Cl)c1)C2=O (stereo not drawn) | inactive
OCCCCO | inactive
COC(=O)Nc1cccc(OC(=O)Nc2cccc(C)c2)c1 | 27.3 µM (active) and 30.6 µM (active)
N#Cc1cccc(C#N)c1 | inactive
Nc1cc(Cl)cc(Cl)c1 | inactive
CC(C)c1cccc(C(C)C)c1O | inactive
COP(=S)(OC)Oc1ccc(SC)c(C)c1 | inactive
O=C(O)c1cc(Oc2ccc(C(F)(F)F)cc2Cl)ccc1[N+](=O)[O-] | inactive
CSc1nnc(C(C)(C)C)c(=O)n1N | inactive
COc1cc(-c2ccc(N)c(OC)c2)ccc1N | inactive and 27.3 µM (active)
O=C/C=C/c1ccccc1 | inactive

Compound | Potency
CCCCCCCCCCCCCCCCCC(=O)O | inactive
CC(=O)/C=C/c1ccccc1 | inactive
Cc1ccccc1N | inactive
CN1C(=O)CCS(=O)(=O)C1c1ccc(Cl)cc1 (stereo not drawn) | inactive
Cl[C@H]1OCCO[C@@H]1Cl | inactive
C[C@H]1C(=O)O[C@@H]2CCN3CC=C(COC(=O)[C@](C)(O)[C@]1(C)O)[C@H]23 | inactive
[N-]=[N+]=CC(=O)OC[C@H](N)C(=O)O | inactive
Cc1ccc(N=C=O)cc1N=C=O | inactive
COC(C)(C)CCCC(C)C/C=C/C(C)=C/C(=O)OC(C)C (stereo not drawn) | inactive
CCOP(=S)(OCC)Oc1ccc([N+](=O)[O-])cc1 | inactive
c1ccc2c(c1)CCCC2 | inactive
CNC(=O)Oc1cccc2ccccc12 | inactive
Cc1ccc(N)cc1 | inactive
CN(C)NC(=O)CCC(=O)O | inactive
O=[N+]([O-])c1cc([As](=O)(O)O)ccc1O | inactive
